Data taken from PubChem BioAssay (NCATS).
Results filed as inconclusive are left out. Values without a mark were called inactive. Calls of active or inactive are those of the source. Calls come from the whole dose curve; as a rule, active = well fitted cell-killing curve with a large enough effect; inconclusive = small, poorly fitted or top-dose-only effect, or effect the other way; inactive = flat fitted curve, though single readings scatter.
% is set by controls: 0 for no effect and ±100 for the full control effect.

Each molecule was assayed on C33A (assay: Primary qHTS to identify gynecologic anti-cancer compounds using libraries of approved drugs and bioactive compounds (AID 1345084; note: nearly all actives have a fitted effect of over 55% in size)). Details: Gynecologic cancer cell panel viability, ATPlite luminescence, 48 h; series mostly up to 57.5 µM; activity change, negative = cytotoxicity: at the top concentration.
In short: (§1)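 48 h compound exposure at 37 C, 5% CO2; five-point qHTS. ATPlite luminescence readout of cell ATP.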
With `CCc1oc2ccccc2c1C(=O)c1cc(Br)c(O)c(Br)c1` the “activity change, negative = cytotoxicity” value was -3.12%.
For `C=C[C@H]1CN2CC[C@H]1C[C@H]2[C@H](O)c1ccnc2ccc(OC)cc12`, the “activity change, negative = cytotoxicity” value was 11.2%.
`CC[C@H](c1ccc(O)cc1)[C@@H](CC)c1ccc(O)cc1` was tested, and the “activity change, negative = cytotoxicity” value was 1.86%.
With `CCCCC(CC)CN1CN(CC(CC)CCCC)CC(C)(N)C1` (stereo unspecified) the “activity change, negative = cytotoxicity” value was -2.97%.
In the case of `CO[C@H]1C=CO[C@@]2(C)Oc3c(C)c(O)c4c(O)c(c(/C=N/N5CCN(C)CC5)c(O)c4c3C2=O)NC(=O)/C(C)=C\C=C[C@H](C)[C@H](O)[C@@H](C)[C@@H](O)[C@@H](C)[C@H](OC(C)=O)[C@@H]1C`, the “activity change, negative = cytotoxicity” value is reported as 4.27%.
In the case of `Cc1cc(CC(=O)O)c(C)n1-c1ccc(Cl)cc1`, the “activity change, negative = cytotoxicity” value is reported as 0.136%.
In the case of `O=C1[C@H](CC[C@H](O)c2ccc(F)cc2)[C@@H](c2ccc(O)cc2)N1c1ccc(F)cc1`, the Potency is reported as “inactive”.
For `C#C[C@]1(O)CC[C@H]2[C@@H]3[C@H](C)CC4=C(CCC(=O)C4)[C@H]3CC[C@@]21C`, the “activity change, negative = cytotoxicity” value was -6.76%.
`CC(=O)OCC1=C(C(=O)O)N2C(=O)[C@@H](NC(=O)CSc3ccncc3)[C@H]2SC1` was tested, and the “activity change, negative = cytotoxicity” value was -12.3%.
For `NCCNC(=O)c1ccc(Cl)cn1`, the “activity change, negative = cytotoxicity” value was 8.02%.
In the case of `C[C@]12CCC(=O)C=C1C=C[C@@H]1[C@@H]2CC[C@@]2(C)[C@H]1CC[C@@]21CCC(=O)O1`, the “activity change, negative = cytotoxicity” value is reported as -28.6%.
With `COc1ccc(CCN(C)CCCN2CCc3cc(OC)c(OC)cc3CC2=O)cc1OC` the “activity change, negative = cytotoxicity” value was 8.81%.
For `CC(=O)O[C@]1(C(C)=O)CC[C@H]2[C@@H]3C=C(Cl)C4=CC(=O)CC[C@]4(C)[C@H]3CC[C@@]21C`, the “activity change, negative = cytotoxicity” value was -22.9%.
With `NC(=O)n1c(O)c(C(=O)c2cccs2)c2cc(Cl)ccc21` the “activity change, negative = cytotoxicity” value was 8.65%.
With `CC(=C(CCOC(=O)C(C)C)SSC(CCOC(=O)C(C)C)=C(C)N(C=O)Cc1cnc(C)nc1N)N(C=O)Cc1cnc(C)nc1N` the “activity change, negative = cytotoxicity” value was 2.36%.
In the case of `CCO[C@@H]1O[C@H](C(COCc2ccccc2)OCc2ccccc2)[C@H](OCc2ccccc2)[C@H]1O` (stereo partly specified), the “activity change, negative = cytotoxicity” value is reported as -2.45%.
In the case of `C=C1c2cccc(O)c2C(O)=C2C(=O)[C@]3(O)C(O)=C(C(N)=O)C(=O)[C@@H](N(C)C)[C@@H]3[C@@H](O)[C@H]12`, the “activity change, negative = cytotoxicity” value is reported as 7.27%.
In the case of `CN1CCN(C2=Nc3cc(F)ccc3Cc3ccccc32)CC1`, the “activity change, negative = cytotoxicity” value is reported as -1.24%.
In the case of `CC(C)[N+](C)(C)CC(O)COc1cccc2ccccc12` (stereo unspecified), the “activity change, negative = cytotoxicity” value is reported as -6.09%.
In the case of `O=[N+]([O-])c1ccc(/C=N\O)o1`, the “activity change, negative = cytotoxicity” value is reported as -1.17%.
With `C[N+]1(CC2COC(c3ccccc3)(C3CCCCC3)O2)CCCCC1` (stereo unspecified) the “activity change, negative = cytotoxicity” value was -12.4%.
`CCN(CC)CCOc1ccccc1C(=O)CCc1ccccc1` was tested, and the “activity change, negative = cytotoxicity” value was -9.49%.
In the case of `CCCCN=C(N)N=C(N)N`, the “activity change, negative = cytotoxicity” value is reported as -1.32%.
With `Cc1cc2c(OCC(CNC(C)(C)C)OC(=O)c3ccccc3)cccc2[nH]1` (stereo unspecified) the “activity change, negative = cytotoxicity” value was 6.13%.
`c1ccc(CC2=NCCN2)cc1` was tested, and the “activity change, negative = cytotoxicity” value was -0.162%.
For `CN1CCN(C2=Nc3ccccc3Sc3ccc(Cl)cc32)CC1`, the “activity change, negative = cytotoxicity” value was -0.601%.
`CCCCc1cc2ccccc2c(OCCN(C)C)n1` was tested, and the “activity change, negative = cytotoxicity” value was -1.76%.
`Cc1ccc(O)c([C@H](CCN(C(C)C)C(C)C)c2ccccc2)c1` was tested, and the “activity change, negative = cytotoxicity” value was -21.8%.
With `C#C[C@]1(O)CC[C@H]2[C@@H]3CCc4cc(OC)ccc4[C@H]3CC[C@@]21C` the “activity change, negative = cytotoxicity” value was -1.08%.
In the case of `O=C(CCN1CCN2CCCC2C1)N1c2ccccc2Sc2ccc(Cl)cc21` (stereo unspecified), the “activity change, negative = cytotoxicity” value is reported as -2.55% [at 25.3 µM].
With `CC(C)(Cc1c[nH]c2ccccc12)NCC(O)COc1ccccc1C#N` (stereo unspecified) the “activity change, negative = cytotoxicity” value was -19.8%.
For `COc1cc(O)c(C(=O)c2ccccc2)cc1S(=O)(=O)O`, the “activity change, negative = cytotoxicity” value was -1.09%.
For `CCC(CC)(CC(=O)Nc1cccc(/C=C/c2nc(C3CCC3)cs2)c1)C(=O)O`, the “activity change, negative = cytotoxicity” value was -5.1%.
With `OC[C@H]1O[C@@H](Oc2ccc(O)cc2)[C@H](O)[C@@H](O)[C@@H]1O` the “activity change, negative = cytotoxicity” value was -3.99%.
In the case of `O=C(Nc1ccccc1)OCC(CN1CCCCC1)OC(=O)Nc1ccccc1` (stereo unspecified), the “activity change, negative = cytotoxicity” value is reported as -14%.

What follows are molecules tested on CAOV3 in the same assay as above. Details: Gynecologic cancer cell panel viability, ATPlite luminescence, 48 h; series mostly up to 57.5 µM; activity change, negative = cytotoxicity: at the top concentration.
In short: as §1
In the case of `CCc1oc2ccccc2c1C(=O)c1cc(Br)c(O)c(Br)c1`, the “activity change, negative = cytotoxicity” value is reported as 2.56%.
For `C=C[C@H]1CN2CC[C@H]1C[C@H]2[C@H](O)c1ccnc2ccc(OC)cc12`, the “activity change, negative = cytotoxicity” value was -35.1%.
`CC[C@H](c1ccc(O)cc1)[C@@H](CC)c1ccc(O)cc1` was tested, and the “activity change, negative = cytotoxicity” value was -12.6%.
For `CO[C@H]1C=CO[C@@]2(C)Oc3c(C)c(O)c4c(O)c(c(/C=N/N5CCN(C)CC5)c(O)c4c3C2=O)NC(=O)/C(C)=C\C=C[C@H](C)[C@H](O)[C@@H](C)[C@@H](O)[C@@H](C)[C@H](OC(C)=O)[C@@H]1C`, the “activity change, negative = cytotoxicity” value was -18.6%.
With `Cc1cc(CC(=O)O)c(C)n1-c1ccc(Cl)cc1` the “activity change, negative = cytotoxicity” value was 15%.
For `CC(=O)OCC1=C(C(=O)O)N2C(=O)[C@@H](NC(=O)CSc3ccncc3)[C@H]2SC1`, the “activity change, negative = cytotoxicity” value was -11.2%.
With `C[C@]12CCC(=O)C=C1C=C[C@@H]1[C@@H]2CC[C@@]2(C)[C@H]1CC[C@@]21CCC(=O)O1` the “activity change, negative = cytotoxicity” value was -8.9%.
With `CC(=C(CCOC(=O)C(C)C)SSC(CCOC(=O)C(C)C)=C(C)N(C=O)Cc1cnc(C)nc1N)N(C=O)Cc1cnc(C)nc1N` the “activity change, negative = cytotoxicity” value was -7.83%.
In the case of `CN1CCN(C2=Nc3cc(F)ccc3Cc3ccccc32)CC1`, the “activity change, negative = cytotoxicity” value is reported as -0.0164%.
`CC(C)[N+](C)(C)CC(O)COc1cccc2ccccc12` (stereo unspecified) was tested, and the “activity change, negative = cytotoxicity” value was -10.2%.
With `O=[N+]([O-])c1ccc(/C=N\O)o1` the “activity change, negative = cytotoxicity” value was 6.57%.
In the case of `C[N+]1(CC2COC(c3ccccc3)(C3CCCCC3)O2)CCCCC1` (stereo unspecified), the “activity change, negative = cytotoxicity” value is reported as -29.6%.
`Cc1cc2c(OCC(CNC(C)(C)C)OC(=O)c3ccccc3)cccc2[nH]1` (stereo unspecified) was tested, and the “activity change, negative = cytotoxicity” value was 3.86%.
With `c1ccc(CC2=NCCN2)cc1` the “activity change, negative = cytotoxicity” value was -3.69%.
`CN1CCN(C2=Nc3ccccc3Sc3ccc(Cl)cc32)CC1` was tested, and the “activity change, negative = cytotoxicity” value was -4.55%.
For `CCCCc1cc2ccccc2c(OCCN(C)C)n1`, the “activity change, negative = cytotoxicity” value was -21.6%.
For `Cc1ccc(O)c([C@H](CCN(C(C)C)C(C)C)c2ccccc2)c1`, the “activity change, negative = cytotoxicity” value was -29.5%.
For `C#C[C@]1(O)CC[C@H]2[C@@H]3CCc4cc(OC)ccc4[C@H]3CC[C@@]21C`, the “activity change, negative = cytotoxicity” value was 6.81%.
With `O=C(CCN1CCN2CCCC2C1)N1c2ccccc2Sc2ccc(Cl)cc21` (stereo unspecified) the “activity change, negative = cytotoxicity” value was 1.75% [at 25.3 µM].
For `COc1cc(O)c(C(=O)c2ccccc2)cc1S(=O)(=O)O`, the “activity change, negative = cytotoxicity” value was -2.87%.
`OC[C@H]1O[C@@H](Oc2ccc(O)cc2)[C@H](O)[C@@H](O)[C@@H]1O` was tested, and the “activity change, negative = cytotoxicity” value was -7.65%.
